Source: PubChem BioAssay AID1159580 (chemical genetic matrix, 2015)
The whole screen tested about 5,500 compounds, of which about 2,000 (36%) were called active. Not shown: some 18% with an inconclusive outcome. No stated cut-off is given here; in the data, active means normalized growth mostly below about 0.91 (no sharp cut-off); inconclusive means no clear call, values can overlap the other calls; inactive means mostly above about 0.92. The list shows a part of the results.

Assay: chemical genetic growth profiling, strain panel (AID 1159580);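 further: tested at 20 µM; growth read once vehicle control cultures reached saturation at 30 °C; 1 = growth at the plate median or of vehicle wells; lower values mean less growth of the strain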
Settings: growth OD
[1] = S. cerevisiae deletion strains, locus YAR019C, strain CDC15, active compounds read low
[2] = S. cerevisiae deletion strains, locus YBL105C, strain PKC1, active compounds read low
[3] = S. cerevisiae deletion strains, locus YBR135W, strain CKS1, active compounds read low
[4] = S. cerevisiae deletion strains, locus YBR136W, strain MEC1, active compounds read low
[5] = S. cerevisiae deletion strains, locus YBR160W, strain CDC28, active compounds read low
[6] = S. cerevisiae deletion strains, locus YDL017W, strain CDC7, active compounds read low
[7] = S. cerevisiae deletion strains, locus YDL028C, strain MPS1, active compounds read low
[8] = S. cerevisiae deletion strains, locus YDL101C, strain DUN1, active compounds read low
[9] = S. cerevisiae deletion strains, locus YDL108W, strain KIN28, active compounds read low
[10] = S. cerevisiae deletion strains, locus YDL132W, strain cdc53, active compounds read low
[11] = S. cerevisiae deletion strains, locus YDL214C, strain PRR2, active compounds read low
[12] = S. cerevisiae deletion strains, locus YDR052C, strain DBF4, active compounds read low
[13] = S. cerevisiae deletion strains, locus YDR054C, strain cdc34, active compounds read low
[14] = S. cerevisiae deletion strains, locus YDR226W, strain ADK1, active compounds read low
[15] = S. cerevisiae deletion strains, locus YDR477W, strain SNF1, active compounds read low
[16] = S. cerevisiae deletion strains, locus YER123W, strain YCK3, active compounds read low
[17] = S. cerevisiae deletion strains, locus YER133W, strain GLC7, active compounds read low
[18] = S. cerevisiae deletion strains, locus YFL009W, strain cdc4, active compounds read low
[19] = S. cerevisiae deletion strains, locus YFL029C, strain CAK1, active compounds read low
[20] = S. cerevisiae deletion strains, locus YFR003C, strain YPI1, active compounds read low
[21] = S. cerevisiae deletion strains, locus YFR019W, strain FAB1, active compounds read low
[22] = S. cerevisiae deletion strains, locus YFR028C, strain CDC14, active compounds read low
[23] = S. cerevisiae deletion strains, locus YGR040W, strain KSS1, active compounds read low
[24] = S. cerevisiae deletion strains, locus YGR052W, strain FMP48, active compounds read low
[25] = S. cerevisiae deletion strains, locus YGR092W, strain DBF2, active compounds read low
[26] = S. cerevisiae deletion strains, locus YHR030C, strain SLT2, active compounds read low
[27] = S. cerevisiae deletion strains, locus YHR079C, strain IRE1, active compounds read low
[28] = S. cerevisiae deletion strains, locus YHR082C, strain KSP1, active compounds read low
[29] = S. cerevisiae deletion strains, locus YHR205W, strain SCH9, active compounds read low
[30] = S. cerevisiae deletion strains, locus YIL147C, strain SLN1, active compounds read low
[31] = S. cerevisiae deletion strains, locus YJL095W, strain BCK1, active compounds read low
[32] = S. cerevisiae deletion strains, locus YJL128C, strain PBS2, active compounds read low
[33] = S. cerevisiae deletion strains, locus YJL157C, strain FAR1, active compounds read low
[34] = S. cerevisiae deletion strains, locus YJR016C, strain ILV3, active compounds read low
[35] = S. cerevisiae deletion strains, locus YJR066W, strain TOR1 (second series), active compounds read low
[36] = S. cerevisiae deletion strains, locus YJR066W, strain TOR1, active compounds read low
[37] = S. cerevisiae deletion strains, locus YKL048C, strain ELM1, active compounds read low
[38] = S. cerevisiae deletion strains, locus YKL067W, strain YNK1, active compounds read low
[39] = S. cerevisiae deletion strains, locus YKL101W, strain HSL1, active compounds read low
[40] = S. cerevisiae deletion strains, locus YKL193C, strain SDS22, active compounds read low
[41] = S. cerevisiae deletion strains, locus YKL203C, strain TOR2, active compounds read low
[42] = S. cerevisiae deletion strains, locus YLR113W, strain HOG1, active compounds read low
[43] = S. cerevisiae deletion strains, locus YLR133W, strain CKI1, active compounds read low
[44] = S. cerevisiae deletion strains, locus YLR403W, strain SFP1, active compounds read low
[45] = S. cerevisiae deletion strains, locus YML070W, strain DAK1, active compounds read low
[46] = S. cerevisiae deletion strains, locus YMR001C, strain CDC5, active compounds read low
[47] = S. cerevisiae deletion strains, locus YMR205C, strain PFK2 (second series), active compounds read low
[48] = S. cerevisiae deletion strains, locus YMR277W, strain FCP1, active compounds read low
[49] = S. cerevisiae deletion strains, locus YNL006W, strain LST8, active compounds read low
[50] = S. cerevisiae deletion strains, locus YNL020C, strain ARK1, active compounds read low
[51] = S. cerevisiae deletion strains, locus YNL161W, strain CBK1, active compounds read low
[52] = S. cerevisiae deletion strains, locus YNL183C, strain NPR1, active compounds read low
[53] = S. cerevisiae deletion strains, locus YNL207W, strain RIO2, active compounds read low
[54] = S. cerevisiae deletion strains, locus YNL222W, strain SSU72, active compounds read low
[55] = S. cerevisiae deletion strains, locus YNL307C, strain MCK1 (second series), active compounds read low
[56] = S. cerevisiae deletion strains, locus YOL078W, strain AVO1, active compounds read low
[57] = S. cerevisiae deletion strains, locus YOL136C, strain PFK27, active compounds read low
[58] = S. cerevisiae deletion strains, locus YOR061W, strain CKA2, active compounds read low
[59] = S. cerevisiae deletion strains, locus YOR119C, strain RIO1, active compounds read low
[60] = S. cerevisiae deletion strains, locus YOR231W, strain MKK1, active compounds read low
[61] = S. cerevisiae deletion strains, locus YOR329C, strain SCD5, active compounds read low
[62] = S. cerevisiae deletion strains, locus YPL031C, strain PHO85, active compounds read low
[63] = S. cerevisiae deletion strains, locus YPL153C, strain RAD53, active compounds read low
[64] = S. cerevisiae deletion strains, locus YPL204W, strain HRR25, active compounds read low
[65] = S. cerevisiae deletion strains, locus YPL209C, strain IPL1, active compounds read low
[66] = S. cerevisiae deletion strains, locus YPL256C, strain CLN2, active compounds read low
[67] = S. cerevisiae deletion strains, locus YPR025C, strain CCL1, active compounds read low
[68] = S. cerevisiae deletion strains, locus YPR106W, strain ISR1, active compounds read low
[69] = S. cerevisiae deletion strains, locus YPR111W, strain DBF20, active compounds read low
[70] = S. cerevisiae deletion strains, strain NNK1, active compounds read low
[71] = S. cerevisiae deletion strains, strain TSCII, active compounds read low

Measured: normalized growth

O=C(Nc1ccc(OC(F)(F)F)cc1)N1CCN(c2nc(-c3ccccc3)ns2)CC1
active: [29] 0.51 | [42] 0.733 | [66] 0.832
inactive: [1] 1 | [2] 1 | [3] 0.992 | [4] 0.992 | [5] 0.991 | [6] 0.992 | [7] 1.01 | [8] 0.97 | [9] 0.998 | [10] 1 | [11] 0.802 | [12] 0.992 | [13] 1 | [14] 0.995 | [15] 0.957 | [16] 0.861 | [17] 0.97 | [18] 0.991 | [19] 0.989 | [20] 0.98 | [21] 0.924 | [22] 0.997 | [23] 0.933 | [24] 0.906 | [25] 0.898 | [26] 0.893 | [27] 0.864 | [28] 0.905 | [30] 0.994 | [31] 0.91 | [32] 0.843 | [33] 0.888 | [34] 1 | [35] 0.858 | [36] 1.01 | [37] 0.867 | [38] 0.844 | [39] 0.79 | [40] 0.987 | [41] 1.01 | [43] 0.826 | [44] 0.905 | [45] 0.856 | [46] 0.992 | [47] 0.793 | [48] 0.989 | [49] 0.994 | [50] 0.818 | [51] 0.983 | [52] 0.815 | [53] 0.982 | [54] 0.994 | [55] 0.805 | [56] 0.997 | [57] 0.772 | [58] 0.856 | [59] 1 | [60] 0.843 | [61] 0.984 | [62] 0.952 | [63] 0.909 | [64] 0.941 | [65] 0.994 | [67] 1 | [68] 0.929 | [69] 0.925 | [70] 0.909 | [71] 0.979

O=C(Nc1ccc(OC(F)(F)F)cc1)OC1CN(C(c2ccccc2)c2ccccc2)C1
inactive: [1] 1 | [2] 0.995 | [3] 0.996 | [4] 0.999 | [5] 0.999 | [6] 0.999 | [7] 1 | [8] 0.984 | [9] 0.991 | [10] 1 | [11] 0.993 | [12] 0.99 | [13] 0.988 | [14] 0.995 | [15] 0.988 | [16] 0.96 | [17] 0.992 | [18] 0.988 | [19] 0.992 | [20] 0.998 | [21] 0.983 | [22] 1.01 | [23] 0.987 | [24] 1.1 | [25] 0.961 | [26] 0.9 | [27] 1.02 | [28] 1.06 | [29] 0.981 | [30] 1 | [31] 0.96 | [32] 0.993 | [33] 0.986 | [34] 1.01 | [35] 0.981 | [36] 0.98 | [37] 0.961 | [38] 0.969 | [39] 0.982 | [40] 1.01 | [41] 1.02 | [42] 0.943 | [43] 0.972 | [44] 0.973 | [45] 0.966 | [46] 1 | [47] 0.967 | [48] 1.01 | [49] 0.994 | [50] 0.969 | [51] 1 | [52] 0.969 | [53] 0.985 | [54] 1 | [55] 1 | [56] 1 | [57] 0.986 | [58] 0.987 | [59] 1.06 | [60] 1.01 | [61] 0.999 | [62] 0.99 | [63] 0.961 | [64] 0.96 | [65] 0.984 | [66] 1 | [67] 1 | [68] 0.991 | [69] 0.977 | [70] 0.981 | [71] 1.01

CSC(=NC#N)N1CCN(c2ccc([N+](=O)[O-])cn2)CC1
inactive: S. cerevisiae deletion strains, locus YAL013W, strain DEP1, active compounds read low 0.997 | S. cerevisiae deletion strains, locus YBR229C, strain ROT2, active compounds read low 1.01 | S. cerevisiae deletion strains, locus YCL061C, strain MRC1, active compounds read low 1 | [8] 1.02 | S. cerevisiae deletion strains, locus YDL134C, strain PPH21, active compounds read low 0.987 | S. cerevisiae deletion strains, locus YDR150W, strain NUM1, active compounds read low 1.07 | S. cerevisiae deletion strains, locus YEL061C, strain CIN8, active compounds read low 0.957 | S. cerevisiae deletion strains, locus YGR078C, strain PAC10, active compounds read low 0.996 | [26] 0.958 | S. cerevisiae deletion strains, locus YHR087W, strain rtc3, active compounds read low 0.991 | S. cerevisiae deletion strains, locus YJL187C, strain SWE1, active compounds read low 0.993 | S. cerevisiae deletion strains, locus YJR043C, strain POL32, active compounds read low 1.01 | S. cerevisiae deletion strains, locus YJR075W, strain HOC1, active compounds read low 1.01 | S. cerevisiae deletion strains, locus YLR039C, strain RIC1, active compounds read low 0.986 | S. cerevisiae deletion strains, locus YLR058C, strain SHM2 (second series), active compounds read low 0.989 | S. cerevisiae deletion strains, locus YLR085C, strain ARP6, active compounds read low 0.933 | S. cerevisiae deletion strains, locus YLR262C, strain YPT6, active compounds read low 0.978 | S. cerevisiae deletion strains, locus YML094W, strain GIM5, active compounds read low 0.966 | S. cerevisiae deletion strains, locus YMR219W, strain ESC1, active compounds read low 0.996 | S. cerevisiae deletion strains, locus YMR263W, strain SAP30, active compounds read low 1.01 | S. cerevisiae deletion strains, locus YMR307W, strain GAS1, active compounds read low 1.1 | S. cerevisiae deletion strains, locus YNL153C, strain GIM3, active compounds read low 1 | S. cerevisiae deletion strains, locus YNL298W, strain CLA4 (second series), active compounds read low 0.978 | S. cerevisiae deletion strains, locus YNL322C, strain KRE1, active compounds read low 0.99 | S. cerevisiae deletion strains, locus YNR030W, strain Alg12, active compounds read low 0.954 | S. cerevisiae deletion strains, locus YPL055C, strain LGE1, active compounds read low 1.08 | S. cerevisiae deletion strains, locus YPL241C, strain CIN2, active compounds read low 0.99 | S. cerevisiae deletion strains, locus YPR135W, strain CTF4, active compounds read low 1.09 | S. cerevisiae strains, strain wild type, active compounds read low 0.983
